Consider 5 compounds from PubChem BioAssay (NCATS).

Experiment [1] concerns the target Calcium and integrin-binding protein 1 (Homo sapiens) (UniProt Q99828). As to the kind of experiment: Primary qHTS for Identification of Calcium Integrin Binding Protein 1 (CIB1) Competitor (AID 1508620).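 Further: GST tagged CIB1 binding a fluorescein labelled alphaIIb integrin peptide tracer; top concentration of the series differs between compounds.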 The method in brief: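 Fluorescence polarization competition: CIB1-GST (1 uM final) preincubated with compound 15 min at room temperature, then FITC-labeled alphaIIb peptide (100 nM final) added for another 15 min. Polarization read at Ex 480/Em 540.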
For orientation: qHTS replaces the single test concentration by a dilution series.

Experiment [2] can be described thus: qHTS for Inhibitors of Ubiquitin-specific Protease USP2a Using CHOP2 as the Reporter: K633 Counterscreen (AID 652168). Further: series mostly up to about 57 µM. The method, boiled down:
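Detection-system control: fluorescence of K48-linked DiUb-4IQF substrate (100 nM as added) tracked over time, Ex 525/Em 598, with pinned compounds and no enzyme, in pH 8 Tris buffer containing beta-mercaptoethanol and 0.05% Chaps.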

The nature of experiment [3]: qHTS for Inhibitors of Ubiquitin-specific Protease USP2a Using CHOP2 as the Reporter: Cytotox Assay (AID 652170).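 Further: HCT116 human colon cancer cells at 600 per well; series mostly up to about 46 µM; nearly all actives have a fitted effect of over 70% in size.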 The method in brief:
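Cytotoxicity read as ATP luminescence (CellTiter-Glo) after 72 hr compound treatment at 37 deg C. Cells: HCT116, 600/well in DMEM plus 10% FBS. Normalization between DMSO-treated cells and cell-free wells.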

Experiment [4] has as its target Ubiquitin carboxyl-terminal hydrolase 2 (Homo sapiens) (UniProt O75604). The experiment can be described thus: qHTS for Inhibitors of Ubiquitin-specific Protease USP2a Using CHOP2 as the Reporter: K484 Substrate (AID 652173).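 Further: cleavage of internally quenched K48 di-ubiquitin substrate measured as rising fluorescence over time; nearly all actives have a fitted effect of over 70% in size.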 Further: potency means the concentration at half of the fitted maximal effect. The method in brief:
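Kinetic fluorescence (Ex 525/Em 598) tracked cleavage of an internally quenched K48 di-ubiquitin substrate, added as a 100 nM solution. The enzyme was added as a 5 nM USP2 solution before compound pinning, with no-enzyme controls. Buffer: Tris pH 8, beta-mercaptoethanol, CHAPS.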

Experiment [5] deals with Calcium and integrin-binding protein 1 (Homo sapiens) (UniProt Q99828). The experiment can be described thus: Confirmatory qHTS for Identification of Calcium Integrin Binding Protein 1 (CIB1) Competitor (AID 1508617). Further: nearly all actives have a fitted effect of over 65% in size. Further: potency means the concentration at half of the fitted maximal effect. The method, boiled down:
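Binding competition between test compounds and fluorescent alphaIIb peptide for 1 uM CIB1-GST is monitored by FP at 480/540 nm. Final compound range is up to 114 uM; unlabeled peptide serves as reference competitor.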

Molecules are shown by their SMILES. Inconclusive results are not listed. Where a call stands in place of a potency, no number is given. A number with no mark means an inactive call. The source made the active and inactive calls. The call rests on the fitted dose curve; in most records, active means well fitted curve in the direction sought with a large enough effect; inconclusive means small, poorly fitted or top-dose-only effect, or another doubt; inactive means no such curve, though single readings can be large; an effect the other way counts as inactive or inconclusive.

Chain of Ubiquitin carboxyl-terminal hydrolase 2 (Homo sapiens) (O75604 whole entry, looked up): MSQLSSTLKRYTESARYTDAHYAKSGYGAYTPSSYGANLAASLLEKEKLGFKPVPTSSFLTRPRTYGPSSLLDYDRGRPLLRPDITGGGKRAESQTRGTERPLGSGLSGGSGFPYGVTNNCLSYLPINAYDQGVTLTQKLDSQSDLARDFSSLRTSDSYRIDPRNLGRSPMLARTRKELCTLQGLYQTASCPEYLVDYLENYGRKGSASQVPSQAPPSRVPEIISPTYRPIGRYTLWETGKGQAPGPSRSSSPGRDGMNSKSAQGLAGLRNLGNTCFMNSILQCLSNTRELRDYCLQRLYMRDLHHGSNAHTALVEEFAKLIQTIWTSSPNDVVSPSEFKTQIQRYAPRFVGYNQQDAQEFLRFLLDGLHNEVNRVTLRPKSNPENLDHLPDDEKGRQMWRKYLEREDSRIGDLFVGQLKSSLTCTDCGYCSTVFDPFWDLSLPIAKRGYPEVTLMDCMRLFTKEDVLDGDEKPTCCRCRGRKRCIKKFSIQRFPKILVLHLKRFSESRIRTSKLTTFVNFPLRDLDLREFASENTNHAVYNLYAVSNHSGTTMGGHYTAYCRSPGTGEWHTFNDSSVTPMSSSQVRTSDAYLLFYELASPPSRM
Chain of Calcium and integrin-binding protein 1 (Homo sapiens) (Q99828 whole entry, looked up): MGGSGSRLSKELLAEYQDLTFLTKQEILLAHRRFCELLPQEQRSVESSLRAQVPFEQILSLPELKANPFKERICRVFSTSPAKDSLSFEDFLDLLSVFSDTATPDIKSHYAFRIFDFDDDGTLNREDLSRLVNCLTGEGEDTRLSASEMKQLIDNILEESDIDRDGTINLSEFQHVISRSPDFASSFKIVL

Consider `O=C(O)c1cccc(-n2cccc2/C=C2/C(=O)N(Cc3ccc(F)cc3)C(=O)N2Cc2ccc(F)cc2)c1`, for which the Potency result in experiment [1] is “inactive”.
With `O=[S+]([O-])(NCc1nccs1)c1ccc(Nc2nc(-c3ccccc3)cs2)cc1`, the compound was classed as inactive in experiment [2]. The Potency result in experiment [3] and in experiment [4] was “inactive” throughout. For the same compound, the Potency in experiment [5] was 50.1 µM (active).
For `Cc1ccc(S(=O)(=O)Nc2ccc(Br)cc2C(=O)Nc2nc(-c3ccccc3)cs2)cc1`, the compound was called inactive in experiment [2]. In addition, the Potency in experiment [4] is 0.968 µM (active). Also, the Potency result in experiment [5] was “inactive”.
As for `N#Cc1ccc(N[S+](=O)([O-])c2ccc(Nc3nc(-c4ccccc4)cs3)cc2)cc1`, in experiment [2], the compound was called inactive. Further, in experiment [4], the Potency entry was “inactive”. The Potency in experiment [5] was 44.7 µM (active).
Regarding `O=C(O)c1ccccc1SC1=NS(=O)(=O)c2ccccc21`, the Potency result in experiment [5] and in experiment [1] was “inactive” each time.
